The source of these data is PubChem BioAssay (Tox21).

Results filed as inconclusive are left out. Activity calls are given as the source filed them. The call rests on the fitted dose curve; in most records, active means well fitted cell-killing curve with a large enough effect in the repeat runs; inconclusive means weak or mixed curves; inactive means flat fitted curve, though single readings scatter.

The assay in a line: qHTS RealTime-Glo MT Cell Viability Assay in HepG2 cells - 8 hour (AID 1224873). Further: nearly all actives have a fitted effect of over 55% in size. The conditions noted are these: RealTime-Glo luminescence; series mostly up to 76.8 µM. The text has this: National Center for Advancing Translational Sciences [NCATS]
NIH Chemical Genomics Center [NCGC]
U.S. Environmental Protection Agency [EPA]
National Institutes of Environmental Health Sciences [NIEHS]
National Toxicology Program [NTP]
U.S. Food and Drug Administration [FDA]
Measure of cell viability is critical in the cell-base assay. Analysis of cell viability is necessary for the characterization of cell responses to cytotoxic drugs and environmental stress. A RealTime-Glo MT Cell Viability Assay to monitor cell viability in real time of continues cell culture during 40 hours of compound treatment was used to screen Tox21 10K library compounds in HepG2 cells. The RealTime-Glo MT Cell Viability Assay is a nonlytic, homogeneous, bioluminescent method to measure cell viability in real time using a simple, plate-based method. The assay involves adding NanoLuc luciferase and a cell-permeant prosubstrate to cells in culture. Viable cells reduce the proprietary prosubstrate to generate a substrate for NanoLuc luciferase. This substrate diffuses from cells into the surrounding culture medium, where it is rapidly used by the NanoLuc Enzyme to produce a luminescent signal. The signal correlates with the number of viable cells, making the assay well suited for cytotoxicity studies.
Tox21 Assay Protocol Summary:
The mixture of HepG2 cell suspension and reagents were dispensed at 600cells/6 ul/well in 1536-well tissue culture treated black solid bottom plates using a Multidrop dispenser. After the assay plates were incubated at a 37 C/5% CO2 incubator for 5 hours, 23 nL of compounds dissolved in DMSO, positive and negative controls was transferred to the assay plate by a pintool work station. The plates were incubated at 37 C for 40 hours. The luminescence intensity were measured at 0h, 8h, 16h, 24h, 32h and 40h time points using ViewLux plate reader during compound treatment.
Consider `CCSC(=O)N1CCCCCC1`, for which the compound was classed as inactive.

For the compound `N#Cc1cccc(C#N)c1`, the call was inactive.

As to `CNC(=O)O/N=C/C(C)(C)S(C)(=O)=O`, the compound was called inactive.

Regarding `C=C(C)C(=O)OCC(CC)CCCC` (stereo not given), the compound was called inactive.

Regarding `CNC(=O)Oc1cccc2ccccc12`, the result was inactive.

Consider `O=C(O)Cc1ccccc1`, for which the compound was classed as inactive.

On to `CN(C)C(=O)Nc1cccc(C(F)(F)F)c1`, for which the compound was called inactive.

Turning to `COP(=S)(OC)SCN1C(=O)c2ccccc2C1=O`, the compound was classed as inactive.

For `Cc1ccc(N=C=O)cc1N=C=O`, the compound was called inactive.

For `NNc1ccccc1`, the call was inactive.

Take `CCOC(=O)CC(SP(=O)(OC)OC)C(=O)OCC` (stereo not given): the outcome was inactive.

With `Cc1cccc(C)c1N`, the call was inactive.

`CC(C)CCCCCCOC(=O)c1ccccc1C(=O)OCCCCCCC(C)C`: the call was inactive.

On to `CN(C)C(=O)C(c1ccccc1)c1ccccc1`, for which the result was inactive.

As to `C=CCN=C=S`, the call was inactive.

For `COc1cc(-c2ccc(N)c(OC)c2)ccc1N`, the call was inactive.

Regarding `O=[N+]([O-])c1cc([As](=O)(O)O)ccc1O`, the compound was classed as inactive.

Turning to `Cc1cccc(C)c1NC(=O)CN1CCCC1=O`, the result was inactive.

As to `CCCOC(=O)c1ccccc1C(=O)OCCC`, the compound was classed as inactive.

As for `CC[N+](=O)[O-]`, the compound was called inactive.

`CNc1cnn(-c2cccc(C(F)(F)F)c2)c(=O)c1Cl`: the outcome was inactive.

`CC(=O)C1CCOC1=O` (stereo not given): the compound was classed as inactive.

As to `COS(=O)(=O)OC`, the outcome was inactive.

Regarding `CSc1nnc(C(C)(C)C)c(=O)n1N`, the call was inactive.

For the compound `O=C(O)C1C(C(=O)O)C2(Cl)C(Cl)=C(Cl)C1(Cl)C2(Cl)Cl` (stereo not given), the compound was classed as inactive.

Take `CN(C)C(=O)Cl`: the outcome was inactive.

In the case of `COc1nc(NC(C)C)nc(NC(C)C)n1`, the compound was classed as inactive.

`CC(C)(C)C(=O)CCl`: the compound was called inactive.

Regarding `C[C@H]1C(=O)O[C@@H]2CCN3CC=C(COC(=O)[C@](C)(O)[C@]1(C)O)[C@H]23`, the outcome was inactive.

As for `COP(=S)(OC)Oc1ccc(SC)c(C)c1`, the compound was called inactive.

As for `CNC(=O)O/N=C/C(C)(C)S(C)=O` (stereo not given), the call was inactive.

As to `CNC(=O)O/N=C/C(C)(C)SC`, the outcome was inactive.

Turning to `COC(C)(C)CCCC(C)C/C=C/C(C)=C/C(=O)OC(C)C` (stereo not given), the compound was called inactive.

On to `CC(C)c1cccc(C(C)C)c1O`, for which the call was inactive.

Turning to `ClCCOCCCl`, the call was inactive.

On to `CCOc1ccc(N)cc1`, for which the outcome was inactive.

Consider `CCOP(=S)(OCC)Oc1ccc([N+](=O)[O-])cc1`, for which the result was inactive.

In the case of `O=C(O)c1cc(Oc2ccc(C(F)(F)F)cc2Cl)ccc1[N+](=O)[O-]`, the result was inactive.

With `Sc1ccccc1`, the result was inactive.

Consider `OC[C@@H](O)[C@H]1O[C@@H]2O[C@H](C(Cl)(Cl)Cl)O[C@@H]2[C@H]1O`, for which the result was inactive.
